# Measurements published in the supplement of paper PMC6555819.
# Experiments:
# Test in all cases: PBM binding z-score (relative to random genomic background probes); higher = stronger binding; sequences stand for … in GC…GCGATTGACAGCGTAGAATGAAGG
# [1] = test system: FXR:RXRa (NR concentration 270 nM, RXRa partner concentration 90 nM)
# Procedure, shortened: (§1)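 Scanned fluorescence from custom Agilent 4×180K protein-binding microarrays was regression-normalized. Binding z-scores use random background probes as reference. Ligand-free nuclear receptor dimers were incubated on the arrays for 1 h and detected with antibodies against each partner (one per run).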
# [2] = test system: LXRa:RXRa (NR concentration 270 nM, RXRa partner concentration 90 nM)
# Procedure, shortened: as §1
# [3] = test system: LXRa homodimer (NR concentration 270 nM)
# Procedure, shortened: as §1
# [4] = test system: LXRb:RXRa (NR concentration 270 nM, RXRa partner concentration 90 nM)
# Procedure, shortened: as §1
# [5] = test system: LXRb homodimer (NR concentration 270 nM)
# Procedure, shortened: as §1
# [6] = test system: PPARa:RXRa (NR concentration 270 nM, RXRa partner concentration 90 nM)
# Procedure, shortened: as §1
# [7] = test system: PPARg:RXRa (NR concentration 180 nM, RXRa partner concentration 90 nM)
# Procedure, shortened: as §1
# [8] = test system: PPARg:RXRa 270nM:90nM, anti-RXR (NR concentration 270 nM, RXRa partner concentration 90 nM)
# Procedure, shortened: as §1
# [9] = test system: PPARg:RXRa 30nM:10nM, anti-RXR (NR concentration 30 nM, RXRa partner concentration 10 nM)
# Procedure, shortened: as §1
# [10] = test system: PPARg:RXRa 90nM:30nM, anti-RXR (NR concentration 90 nM, RXRa partner concentration 30 nM)
# Procedure, shortened: as §1
# [11] = test system: PPARg:RXRa DBDmut IVT, anti-RXR (DBD mutation: RXRa K156A/R161A, NR concentration 270 nM, RXRa partner concentration 90 nM)
# Procedure, shortened: as §1
# [12] = test system: PPARg:RXRa IVT, anti-PPARg (NR concentration 270 nM, RXRa partner concentration 90 nM)
# Procedure, shortened: as §1
# [13] = test system: PPARg DBDmut:RXRa IVT, anti-PPARg (DBD mutation: PPARg1 K132A/R137A, NR concentration 270 nM, RXRa partner concentration 90 nM)
# Procedure, shortened: as §1
# [14] = test system: PPARg DBDmut IVT, anti-PPARg (DBD mutation: PPARg1 K132A/R137A, NR concentration 270 nM)
# Procedure, shortened: as §1
# [15] = test system: PPARg homodimer (NR concentration 180 nM)
# Procedure, shortened: as §1
# [16] = test system: PXR:RXRa (NR concentration 270 nM, RXRa partner concentration 90 nM)
# Procedure, shortened: as §1
# [17] = test system: PXR homodimer (NR concentration 270 nM)
# Procedure, shortened: as §1
# [18] = test system: RARa:RXR (NR concentration 270 nM, RXRa partner concentration 90 nM)
# Procedure, shortened: as §1
# [19] = test system: RARa homodimer (NR concentration 270 nM)
# Procedure, shortened: as §1
# [20] = test system: RARb:RXRa (NR concentration 270 nM, RXRa partner concentration 90 nM)
# Procedure, shortened: as §1
Sequence,PBM binding z-score [1],PBM binding z-score [2],PBM binding z-score [3],PBM binding z-score [4],PBM binding z-score [5],PBM binding z-score [6],PBM binding z-score [7],PBM binding z-score [8],PBM binding z-score [9],PBM binding z-score [10],PBM binding z-score [11],PBM binding z-score [12],PBM binding z-score [13],PBM binding z-score [14],PBM binding z-score [15],PBM binding z-score [16],PBM binding z-score [17],PBM binding z-score [18],PBM binding z-score [19],PBM binding z-score [20]
TCTCGGAGAACACGAAGGTCAGAGCTTTCCAGAG,-0.456,0.775,-0.321,0.915,-0.994,1.59,0.33,1.41,2.09,1.74,1.08,0.106,-2.09,-1.27,0.419,1.29,-0.535,1.67,-0.665,2.49
TCTCAGAGGACACGAAGGTCAGAGCTTTCCAGAG,1.39,1.27,0.407,0.974,-0.749,2.07,0.696,2.01,3.02,2.45,1.91,1.5,-0.856,-1.02,1.11,2.05,0.954,2.02,-0.195,3.78
GATACAGGGTCAAGGCCAAAGTACGCGTATTGAT,6.56,4.57,0.296,4.15,0.33,5.6,6.18,5.96,2.37,4.76,2.58,4.27,2.3,0.743,3.07,4.48,0.731,5.02,1.25,4.5
CCTACTGGGCCAAAGGTCATCGATTCCAATGCTC,4.44,5.28,3.59,4.41,0.378,6.8,11.5,10.6,10.6,11.5,4.64,6.76,0.425,-0.332,3.7,5.15,0.811,6.16,1.37,4.7
CGTCCAAGGGCAAGGTCAGTGAAAGAGACTCGAA,1.95,1.58,-0.119,1.22,-0.836,2.75,0.977,1.31,-0.324,0.436,0.735,1.62,-1.01,-1.55,0.963,1.68,-0.101,2.16,0.0198,3.94
TCGATTAGGTTAGGGGCATTCAGAATGGCGTCGA,0.719,0.542,0.0424,1.5,0.612,1.46,0.358,2.01,2.41,2.22,1.99,0.798,-0.691,0.33,1.07,0.603,0.447,0.692,0.352,1.57
ACTATTAGTTGATTTAGGGCAACCGATACGACGC,0.352,0.0302,0.44,0.0865,1.19,0.816,0.99,0.588,0.446,0.717,1.57,2.39,2.12,1.32,1.41,0.00966,0.993,0.345,1.47,0.582
ATCGAAAGCTCGACGAGGTGAGTATACACCGTTT,-0.406,-0.524,-0.742,-0.456,-0.163,-0.348,0.614,-0.448,0.105,-0.367,-0.441,0.00949,0.478,0.316,-0.162,-0.321,-0.326,-0.226,-0.876,-0.148
TAGCCTAGGTCATGAGCCAGTATACCACGCGAAC,4.38,3.4,0.262,2.43,0.0464,3.93,3.35,2.98,0.892,2.05,1.81,3.11,-0.211,0.0511,1.45,1.61,-0.537,2.64,0.534,3.58
ATCGAAAGGTCGACGAGGTGAATATACACCGTTT,5.37,3.82,0.162,3.31,0.511,4.54,3.21,3.62,1.4,2.47,0.98,2.07,1.87,0.44,2.04,3.88,1.24,4.49,1.02,3.94
AGAATGCGGTTACCAAAGATCAGGGAAACGCTTG,-0.546,1.96,-0.607,-0.204,-0.992,0.0564,0.562,0.104,-0.151,-0.17,-0.0849,-0.0394,-0.888,-0.42,-0.659,-0.382,-0.939,-0.221,-0.366,0.18
TCCCGGAGGACACGAAGGTCAGAGCTTTCCAGAG,1.21,1.09,0.214,0.838,-1.26,1.81,0.359,1.33,1.5,1.41,0.961,0.734,-0.541,-1.41,1.3,1.73,0.166,1.95,-0.433,3.44
ACAGACACGTGATGAAGGTAACTCAGGCTATCAT,0.135,0.0254,-0.272,0.133,-0.0548,-0.111,0.787,-0.012,0.0893,-0.0553,-0.318,-0.0146,0.501,0.226,0.142,-0.0986,0.0203,0.352,0.63,-0.138
AATACAGGGTCACTAGTCCAGAGTAGGTACGAAT,5.5,4.68,0.946,3.94,1.32,5.09,5.61,5.17,1.77,3.89,3.25,4.67,0.95,0.987,1.66,2.97,0.58,3.7,1.03,3.99
CGAACGAGGGCATGAGTTGATATCAAATGCCGAT,0.475,0.326,-0.371,0.156,-0.654,1.59,1.58,1.42,0.347,0.786,3.23,2.11,0.21,-0.287,0.26,0.636,-0.013,0.352,-0.464,2.01
GCTATTAGTTGAAAGAGCAACCGAATGATTCTCG,-0.368,-0.335,-0.0598,-0.509,-0.535,0.321,0.704,1.95,0.137,1.51,0.238,-0.404,0.37,0.517,0.13,-0.39,-0.276,-0.118,0.294,-0.146
CCTACTGGCCCATTCAGAGGTCATTGATCATATG,2.81,4.4,6.69,3.76,0.83,3.28,0.571,1.44,0.377,1.09,-0.184,0.996,-0.258,-0.298,2.98,4.67,2.7,4.14,1.58,2.81
ACTCGGAGGACAAAGGTCGGAGCTACGCCAGTGA,0.927,1.18,-0.439,0.689,-0.291,2.9,4.62,5.7,3.54,5.62,-0.0622,1.75,-0.143,-0.29,0.786,1.29,-0.332,1.84,-0.447,2.34
CCAGACAGGTGAAAAGTAACTCAGTCTGGTACGC,-0.306,-0.0475,-0.078,0.0504,-0.286,1.01,1.08,2.27,0.369,1.43,1.47,0.789,-0.595,-0.539,0.332,-0.0943,-0.142,0.133,0.489,0.36
ATATGTAGGTTAGCTGGGGTCGTTCAGACTAGGC,1.41,3.09,0.399,2.71,0.5,3.82,3.96,3.57,1.33,2.73,6.38,6.16,1.24,1.41,0.751,4.69,1.3,2.76,0.512,1.51
ACTAGCAGGCCTAGGGTCACTCAAGATTAGTCCG,1.77,1.89,-0.469,1.82,-0.871,2.81,1.99,3.41,1.39,2.89,-0.156,0.917,-0.943,-1.16,1.39,2.65,0.0787,3.09,-0.643,2.44
ACAGACAGCTGAGTGAAGGTAACTCAGCTGGACG,-0.287,-0.122,-0.822,-0.496,-0.626,-0.464,0.214,-0.699,-0.617,-0.561,-0.835,-0.364,-0.856,-0.718,-1.12,-0.593,-0.603,-0.513,-0.693,-0.274
AGTCAGAGTTCAGGACGAGGTAACGTAAAGCACG,3.72,3.51,0.881,1.82,-0.0374,3.02,2.26,2.51,0.689,2.1,-0.749,0.676,0.355,-0.341,1.36,3.45,1.88,2.67,0.511,3.62
TCCAGTAGGTTACCAATGGGGCATTCAGCTTTCT,0.247,1.53,-0.513,0.676,-0.862,1.6,1.15,2.54,2.63,2.39,4.6,4.34,-0.355,-0.253,0.0888,0.286,-0.589,0.451,-0.883,1.31
ACAGATAGGTGATGAAGGTAACTCAGGCTATCAT,-0.192,-0.132,-0.27,-0.29,-0.768,0.548,0.643,0.541,0.412,0.624,0.825,0.996,0.38,0.000268,0.111,0.00334,-0.296,0.286,0.188,0.11
TCTATTATTTGAAGGGCAACCGACGAGTCCGTTT,1.12,1.55,1.32,1.35,0.721,1.29,0.336,2.22,4.08,3.41,2.78,0.734,0.771,1.44,2.12,1.23,1.48,0.961,3.23,1.56
GGAACGAGGGCATTCGAGTTGATATCATGGCGAT,1.43,2.06,-0.497,0.289,-0.383,1.64,1.04,0.683,0.332,0.448,2.99,2.26,-0.118,-0.698,0.277,3.8,1.54,0.922,-0.657,1.78
CAGCCTAGGTCAGGGCCAGTGTAGGAGGAACGTT,1.51,1.17,-0.646,0.424,-1.41,2.1,0.721,0.845,-0.701,-0.0334,1.13,1.58,-0.0989,-1.49,0.588,0.476,-0.524,1.01,-0.522,3.5
GCAGACAGGTGAAACGCAGTTAACTCAGGGTGGC,-0.413,-0.168,-0.315,-0.381,-1.38,0.714,0.486,-0.149,-0.977,-0.452,0.917,0.29,-1.71,-0.986,-0.869,-0.255,-0.841,0.164,-0.965,0.589
